Test in all cases: NCI-60 one-dose screen, 48 h (100 = growth as untreated, 0 = no growth, -100 = all killed)
Common to all, as to conditions: 10 µM unless noted

The test system of assay [1] is T-47D breast.
Assay [2] relates to BT-549 breast.
Assay [3] concerns MDA-MB-435 melanoma.
Assay [4] concerns SW-620 colon.
In assay [5] the test system is MCF7 breast.
Assay [6] deals with HCT-116 colon.
Assay [7] has as its system HCC-2998 colon.
Assay [8] has as its system KM12 colon.

About 83,000 compounds went through this panel and 20% of them were active in at least one assay; those are over-represented in the sample as a whole.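 Cells were grown in 96-well plates and exposed to the test compound at a single concentration for 48 hours; results are reported as percent growth, with values below 10 considered active.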 Unmarked numbers belong to inactive results. Activity calls are given as the source filed them.

Take `O=c1[nH][nH]c(-c2ccc(F)cc2)c1-c1nc2ccccc2s1`: the growth in assay [1] was 87.7%; in assay [2] it was 98.8%; in assay [3] it was 104%; in assay [4] it was 105%; in assay [5], 81.2%; in assay [6] it was 93.2%. In addition, the growth in assay [7] was 107%; in assay [8] it was 105%.

On to `O=C(CCCCCCNC(=O)C(O)(O)C(F)(F)F)Nc1ccc(-c2ccccc2)cc1`, for which the growth in assay [1] was 11.5%; in assay [2], 14.8%; in assay [3], 7.66% (active); in assay [4] it was 2.53% (active); in assay [5], 9.59% (active); in assay [6], 4.14% (active). Moreover, the results for the growth in assay [7] and in assay [8] were -0.948% (active) and 8.38% (active), respectively.

`C#CCOc1ccc(/C=N/Nc2nc(-c3ccc(OC)cc3)cs2)cc1`: the growth in assay [1] was 68.7%; in assay [2], 89.1%; in assay [3], 79.3%; in assay [4], 93.3%; in assay [5], 69.8%; in assay [6] it was 71.4%. Moreover, the values for the growth in assay [7] and in assay [8] were 103% and 78.8%, respectively.

With `CN(C)CCCOc1ccc(C(=C(c2ccccc2)C2CCCC2)c2ccc(OCCCN(C)C)cc2)cc1`, the growth in assay [1] was -76.6% (active); in assay [2] it was -83.3% (active); in assay [3] it was -62.8% (active); in assay [4] it was -34.2% (active); in assay [5], -65.8% (active); in assay [6], -44.7% (active). The growth is -83.9% (active) in assay [7] and -96.9% (active) in assay [8].

As for `CC1=C(C)C(=O)C(Nc2ccc3c(c2)OCCO3)=C(Br)C1=O`, the growth in assay [1] is 80.5%; in assay [2] it was 101%; in assay [3], 102%; in assay [4] it was 107%; in assay [5] it was 78.2%; in assay [6] it was 90.6%. The growth in assay [7] is 102%; in assay [8] it was 93.7%.

With `CN1CCN(c2ccc(Nc3nc(NCCNS(=O)(=O)c4ccc5ccccc5c4)c4sccc4n3)cc2)CC1`, the growth in assay [1] was 55.2%; in assay [2] it was 86.7%; in assay [3], 53.7%; in assay [4] it was 35.2%; in assay [5], 32.9%; in assay [6] it was 14.7%. Moreover, the growth in assay [7] was 72.3%; in assay [8] it was 86.7%.

Regarding `O=C(COc1ccc(/C=C2\C(=O)Nc3ccc(F)cc32)cc1)Nc1ccccc1`, the growth in assay [1] is 97.7%; in assay [2], 116%; in assay [3], 98.6%; in assay [4], 103%; in assay [5] it was 89.8%; in assay [6] it was 69%. The growth was 101% in assay [7] and 97.8% in assay [8].

Regarding `CN1CCN(Cc2ccc(NC(=O)c3cncc(C#Cc4cnc5ccc(O[C@@H]6CCOC6)nn45)c3)cc2C(F)(F)F)CC1`, the growth in assay [1] was -29.2% (active); in assay [2], -81.9% (active); in assay [3] it was -97.6% (active); in assay [4] it was -28% (active); in assay [5], -68.1% (active); in assay [6] it was -73.1% (active). In addition, the growth in assay [7] was -85% (active); in assay [8] it was -82.4% (active).

With `COc1ccc2[nH]cc(-c3nc(N)nnc3-c3cn(C)c4ccc(Br)cc34)c2c1`, the growth in assay [1] is 29.3%; in assay [2] it was 39.6%; in assay [3], -8.23% (active); in assay [4] it was 20.9%; in assay [5], 12.2%; in assay [6], 18.1%. In addition, the growth was 58.9% in assay [7] and 23.7% in assay [8].

On to `CC(Nc1ncnc2ccc(-c3cnc4cnccn34)cc12)c1ccccc1` (stereo not drawn), for which the growth is 17.5% in assay [1]; 47.9% in assay [2]; 69.1% in assay [3]; 85.7% in assay [4]; 33.5% in assay [5]; 72.3% in assay [6]. In addition, the figures for the growth in assay [7] and in assay [8] were 80.7% and 41.6%, respectively.

For the compound `C=C(C)[C@@H]1CC[C@]2(COP(=O)(OCC)OCC)CC[C@]3(C)[C@H](CC[C@@H]4[C@@]5(C)CC[C@H](OP(=O)(OCC)OCC)C(C)(C)[C@@H]5CC[C@]43C)[C@@H]12`, the growth in assay [1] is 20.8%; in assay [2] it was 65%; in assay [3], 61%; in assay [4], 38.4%; in assay [5] it was 0.255% (active); in assay [6] it was 6.75% (active). The growth in assay [7] was 19.9%; in assay [8], 54.2%.

Take `Cn1ncc2c(C(=O)c3ccc(F)cc3)nc(C(C)(C)C)nc21`: the growth in assay [1] is 102%; in assay [2], 98.4%; in assay [3], 97.9%; in assay [4], 95.9%; in assay [5], 93.6%; in assay [6], 95.3%. In addition, the growth is 103% in assay [7] and 100% in assay [8].

Turning to `Oc1ccc(-c2nc3ccc(/C(=N\N=C\c4ccc(Cl)cc4)c4ccccc4)cc3[nH]2)cc1`, the growth in assay [1] is 79.9%; in assay [2], 94.3%; in assay [3] it was 84.4%; in assay [4], 88.5%; in assay [5], 53.1%; in assay [6] it was 82.6%. The values for the growth in assay [7] and in assay [8] were 91.9% and 74%, respectively.

Consider `O=C(CCCCCCNC(=O)C(O)(O)C(F)(F)F)Nc1ccc(Br)cc1`, for which the growth was 8.06% (active) in assay [1]; 19.5% in assay [2]; 6.63% (active) in assay [3]; 3.78% (active) in assay [4]; 13.7% in assay [5]; -6.77% (active) in assay [6]. In addition, the growth was 1.89% (active) in assay [7] and 14.1% in assay [8].

In the case of `Cc1cccc(N2CCN(C3=C(Cl)C(=O)c4ncccc4C3=O)CC2)c1`, the growth was -39.5% (active) in assay [1]; 97.9% in assay [2]; 11.8% in assay [3]; 11% in assay [4]; 5.92% (active) in assay [5]; -16.3% (active) in assay [6]. The growth in assay [7] is 107%; in assay [8], 92.2%.

With `COc1ccc2sc(NC(=O)CCCCCCNC(=O)C(O)(O)C(F)(F)F)nc2c1`, the growth in assay [1] is 8.02% (active); in assay [2], 7.95% (active); in assay [3], 1.37% (active); in assay [4], 5.18% (active); in assay [5], 9.01% (active); in assay [6] it was 0.844% (active). For the same compound, the results for the growth in assay [7] and in assay [8] were -45.9% (active) and -15.1% (active), respectively.

As to `O=C(/C=C/C=C/c1csc(Br)n1)NO`, the growth in assay [1] was 103%; in assay [2] it was 98.4%; in assay [3], 92.6%; in assay [4], 103%; in assay [5], 84.2%; in assay [6], 95.8%. Further, the growth is 107% in assay [7] and 93.4% in assay [8].

For the compound `COc1cc(OC)cc(-c2cc(-c3c[nH]c4ccccc34)nc(-c3c[nH]c4ccccc34)c2C#N)c1`, the growth was 98.3% in assay [1]; 104% in assay [2]; 99.4% in assay [3]; 103% in assay [4]; 90.7% in assay [5]; 101% in assay [6]. Also, the values for the growth in assay [7] and in assay [8] were 113% and 98.7%, respectively.

Turning to `O=S(=O)(Oc1ccc(-c2cn3ccoc3n2)cc1)c1cccc(C(F)(F)F)c1`, the growth in assay [1] was 85.5%; in assay [2] it was 98.8%; in assay [3], 101%; in assay [4], 103%; in assay [5] it was 89.5%; in assay [6] it was 102%. In addition, the growth in assay [7] was 99.8%; in assay [8], 95.7%.

As for `CCOC(=O)c1ccc(NC2=CC(=O)C(C)=C(C)C2=O)cc1`, the growth in assay [1] is 43.2%; in assay [2], 91.1%; in assay [3], 44.2%; in assay [4], 101%; in assay [5] it was 62.7%; in assay [6], 56.5%. Further, the growth was 101% in assay [7] and 46.1% in assay [8].

With `Cc1cc2nc(C(Cl)Cl)nc(-c3ccc(S(=O)(=O)N(C)C)cc3)n2n1`, the growth is 69.8% in assay [1]; 38.5% in assay [2]; 47% in assay [3]; 18.2% in assay [4]; 62.1% in assay [5]; 18.2% in assay [6]. For the same compound, the growth in assay [7] is 47.6%; in assay [8], 39.1%.

As for `CN1CC[C@@H]2[C@@]3(C)CC[C@H](O)C(C)(C)[C@@H]3CC[C@@]2(C)[C@]2(C)CC[C@@]3(CO)CCC(C)(C)C[C@@H]3C12` (stereo partly drawn), the growth was 79.8% in assay [1]; 96.7% in assay [2]; 95.7% in assay [3]; 90.2% in assay [4]; 77% in assay [5]; 77.9% in assay [6]. In addition, the results for the growth in assay [7] and in assay [8] were 27.5% and 96.2%, respectively.

In the case of `Cc1ccc(C(=O)CSc2nnc(-c3ccc(-c4ccc(Cl)cc4)nc3C)o2)cc1`, the growth in assay [1] is 92.1%; in assay [2], 107%; in assay [3], 103%; in assay [4], 103%; in assay [5], 81%; in assay [6] it was 98.1%. Moreover, the growth in assay [7] is 103%; in assay [8], 97.2%.

Consider `NCCNC(=O)c1cccc(COc2ccccc2NC(=O)c2cc(Br)c(Br)[nH]2)c1`, for which the growth in assay [1] is 75.9%; in assay [2] it was 130%; in assay [3], 96.2%; in assay [4], 35.1%; in assay [5], 16.9%; in assay [6], 20.2%. The results for the growth in assay [7] and in assay [8] were 99.8% and 89.7%, respectively.

As for `O=C(CSc1nnc(-c2cccs2)n1-c1ccccc1)Nc1ccccc1`, the growth in assay [1] is 78.4%; in assay [2], 85.5%; in assay [3], 57.9%; in assay [4], 87.2%; in assay [5], 80.3%; in assay [6], 75.4%. Further, the results for the growth in assay [7] and in assay [8] were 111% and 84.8%, respectively.

Regarding `O=C(Nc1cccc(C(F)(F)F)c1)N1CCN(c2cc(-c3cn(-c4ccccc4)nc3-c3cccc(O)c3)ccn2)CC1`, the growth in assay [1] is -5.55% (active); in assay [2], 55.4%; in assay [3], 47.3%; in assay [4] it was 52.3%; in assay [5] it was 25.3%; in assay [6], 27.4%. For the same compound, the values for the growth in assay [7] and in assay [8] were 86.3% and 32%, respectively.

In the case of `COc1cc2oc(-c3cccc(NC(=O)[C@@H](N)C(C)C)c3)cc(=O)c2c(OC)c1OC`, the growth is 87.3% in assay [1]; 104% in assay [2]; 109% in assay [3]; 105% in assay [4]; 92.9% in assay [5]; 98.6% in assay [6]. Besides, the growth was 109% in assay [7] and 101% in assay [8].

Take `O=C(Nc1ccc(N2CCOCC2)cc1)Nc1ccc2c(ccn2C(=O)c2cccc(F)c2)c1`: the growth in assay [1] was 68.9%; in assay [2], 71.7%; in assay [3], 68.3%; in assay [4], 74.5%; in assay [5], 53.2%; in assay [6] it was 24.2%. The growth in assay [7] was 62.4%; in assay [8], 74.1%.

In the case of `CC(Nc1c(C#N)cnc2ccc(-c3cncc(O)c3)cc12)c1ccccc1` (stereo not drawn), the growth in assay [1] is 6.53% (active); in assay [2], -18.3% (active); in assay [3], 25.2%; in assay [4], 10.1%; in assay [5] it was 0.808% (active); in assay [6], 3.68% (active). Besides, the growth in assay [7] is 19.5%; in assay [8], 4.85% (active).

Consider `O=C(CCCCCC/C=C\c1csc(Br)n1)NO`, for which the growth in assay [1] is 76.3%; in assay [2] it was 103%; in assay [3], 84.4%; in assay [4] it was 78.2%; in assay [5], 73.1%; in assay [6] it was 52.5%. The growth was 98.5% in assay [7] and 91.7% in assay [8].

For the compound `CCOP(=O)(OCC)OC[C@]12CC[C@@H](C)[C@H](C)C1C1=CC[C@@H]3[C@@]4(C)CCCNC(C)(C)[C@@H]4CC[C@@]3(C)[C@]1(C)CC2` (stereo partly drawn), the growth in assay [1] is 38.2%; in assay [2], 71.7%; in assay [3] it was 28.4%; in assay [4], -54.7% (active); in assay [5], -59.8% (active); in assay [6], -84.5% (active). Moreover, the growth in assay [7] was -55.1% (active); in assay [8], 18.2%.

(Values after PubChem BioAssay (NCI).)
